An excerpt weighted towards active compounds, which were near 7.4% of everything screened.
SMN2 splice up – enhancers of SMN2 splice variant expression. HEK293 SMN2-luciferase splicing reporter, luminescence, 30-36 h. Potency, µM (titrated, usually from 46.1 µM), usual class: activators. hit rate 2.8% among 210,000. AID 1458; further: nearly all actives have a fitted effect of over 55% in size
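HEK293 cells carry an SMN2 minigene-luciferase reporter in which exon 7 inclusion puts luciferase in frame. Cells were seeded at 2000 cells/well, attached for 10-12 hours, then exposed to compounds for 30-36 hours at 37C before ONE-Glo luminescence.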
p53 reactivation – restores transcriptional activity of mutant p53; H1299 p53-A138V BP100-luciferase reporter, luminescence, 24 h; hit rate 0.063% among 320,000; Potency, µM (doses to about 92.2 µM), most hits filed as activators; further: nearly all actives have a fitted effect of over 45% in size
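H1299 (p53-null), stable ts p53-A138V + BP100-Luc; 1000 cells/well, Opti-MEM/10% FBS; cpd 4 pt, 1:5; 24 h, 37 deg C, 5% CO2; detection reagent 10 min RT; luminescence.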
ELG1 genotox – induces genotoxicity in HEK293T cells with luciferase-tagged ELG1 | HEK293T ELG1-luciferase reporter, luminescence, 16 h | Potency, µM (titrated, usually from 46 µM), hits mostly activators | hit rate 1.3% among 330,000 | AID 504466; further: nearly all actives have a fitted effect of over 60% in size
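Screening used a luciferase reporter fused to human ELG1 in HEK293T cells. Luminescence was read on a CCD plate imager after 16 hr exposure and 30 min ONE-Glo incubation.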
Rab9 promoter act – activators of Rab9 promoter; Huh7 Rab9 promoter-luciferase reporter, luminescence, 24 h; AID 485297; hit rate 2.8% among 320,000; Potency, µM (doses to about 9.22 µM), hits mostly activators; further: nearly all actives have a fitted effect of over 60% in size
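Promoter activation is measured as luciferase luminescence in Huh7 cells stably transfected with a Rab9 promoter–luciferase construct, following 24 h compound exposure at 37 °C and 10 min reagent incubation at ambient temperature.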
NPC1 prom act – NPC1 promoter activation; Huh7 NPC1 promoter luciferase reporter, 24 h; Potency, µM (series often up to 9.22 µM), usual class: activators; hit rate 2.4% among 320,000; AID 485313; further: nearly all actives have a fitted effect of over 60% in size
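Quantitative HTS used a cell-based reporter: Huh7 cells stably bearing the NPC1 promoter upstream of luciferase were treated with compounds for 24 h, and promoter activation was read as luminescence.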
FLuc counter – counter-screen for miR-21 project: firefly luciferase inhibitors or activators; P08659; purified FLuc, Km substrates, luminescence inhibition; Potency, µM (doses to about 57.5 µM), actives largely listed as inhibitors; hit rate 6.9% among 360,000; AID 588342; further: nearly all actives have a fitted effect of over 55% in size
Target sequence (P08659 whole entry, looked up): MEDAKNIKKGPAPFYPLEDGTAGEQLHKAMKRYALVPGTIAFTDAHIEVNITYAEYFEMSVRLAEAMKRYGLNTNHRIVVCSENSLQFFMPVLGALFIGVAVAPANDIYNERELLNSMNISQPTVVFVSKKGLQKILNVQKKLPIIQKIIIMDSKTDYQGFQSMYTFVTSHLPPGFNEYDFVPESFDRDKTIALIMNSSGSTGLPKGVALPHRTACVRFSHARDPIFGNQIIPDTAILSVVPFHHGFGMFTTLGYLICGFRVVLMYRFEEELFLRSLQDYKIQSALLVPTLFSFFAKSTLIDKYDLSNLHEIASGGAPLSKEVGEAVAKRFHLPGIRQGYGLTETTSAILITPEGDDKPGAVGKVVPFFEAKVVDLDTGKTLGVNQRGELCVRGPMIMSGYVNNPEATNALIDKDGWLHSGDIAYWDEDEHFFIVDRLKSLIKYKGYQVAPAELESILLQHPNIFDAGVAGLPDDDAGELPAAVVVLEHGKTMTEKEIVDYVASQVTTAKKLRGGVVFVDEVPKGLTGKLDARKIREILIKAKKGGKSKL
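Biochemical qHTS of compounds, final roughly 60 µM downward over six points, against 10 nM purified firefly luciferase using Km concentrations of substrates (10 uM D-luciferin, 10 uM ATP) in Tris acetate pH 7.5 buffer; luminescence output.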
A number is an active result; n = inactive; u = inconclusive; x = not tested or not shown; [ ] = dose if it differs, or a comment. The call rests on the fitted dose curve; in most records, active means well fitted curve in the direction sought with a large enough effect; inconclusive means small, poorly fitted or top-dose-only effect, or another doubt; inactive means no such curve, though single readings can be large; an effect the other way counts as inactive or inconclusive.

SMILES	SMN2 splice up	p53 reactivation	ELG1 genotox	Rab9 promoter act	NPC1 prom act	FLuc counter
COC(=O)c1ccc(OC(=O)c2ccccn2)cc1	n	n	n	n	n	10.7µM
CCc1ccc2oc(C(=O)Nc3cc(Cl)ccc3OC)cc(=O)c2c1	n	x	x	x	x	n
O=C1NC(c2ccccc2)=C(c2nc3ccccc3s2)C(c2ccccc2)N1 (stereo not given)	n	n	n	n	n	n
CCOc1ccccc1NC(=O)c1ccc2[nH]c(C)c(C)c2c1	x	n	u	n	u	u
COc1cccc(N=c2oc3ccccc3cc2-c2nc3ccccc3[nH]2)c1	15.8µM	u	u	1.58µM	3.16µM	9.53µM
CC(C)OC(=O)c1sc2nc(-c3ccccc3)ccc2c1N	n	n	u	0.447µM	0.316µM	0.301µM
Cc1ccc(-c2cc3nc(-c4ccccc4)cc(C(F)(F)F)n3n2)cc1	n	x	x	x	x	n
COc1ccccc1C(=O)Nc1cccc(OCc2cc(=O)n3ccccc3n2)c1	x	x	x	x	x	7.57µM
Cc1ccc(-n2cc(CNC(C)c3cnn(C)c3)c(-c3ccc(F)cc3)n2)cc1 (stereo not given)	n	n	n	n	n	u
CCOC(=O)C1=C(C)NC(C)=C(C(=O)OCC)C1c1ccc(O)cc1	13µM	n	n	n	n	n
Fc1cc(F)c2nc(N3CCCCC3)sc2c1	u	u	u	n	u	15.1µM
Cc1ccc(Cn2c(CO)cnc2SCC(=O)NCc2ccccc2Cl)cc1	x	x	x	x	x	n
O=C(Nc1ccccc1)N(Cc1cccs1)c1ccc(Cl)cc1	x	x	x	x	x	n
COC(=O)c1cc(=O)[nH]c(=O)[nH]1	n[9.22 µM]	x	x	x	x	x
COC(=O)c1ccccc1NC(=O)Cn1cnc2sc(C)c(S(=O)(=O)N3CCC(C)CC3)c2c1=O	n	x	x	x	x	n
Cc1cccnc1NC(=O)c1sc2ccccc2c1Cl	x	n	3.7µM	2.5µM	1.4µM	2.7µM
O=C(Nc1sc2c(c1C(=O)Nc1cccc(Cl)c1)CCCC2)c1cccs1	n	x	x	x	x	n
CNC(=O)c1c(NC(=O)c2ccco2)sc2c1CCC2	x	n	n	u	n	u
O=C(N/N=C/c1ccncc1)c1ccc2c(c1)OCO2	u	n	n	n	n	27µM
O=C(NN=C(Cc1ccccc1)Cc1ccccc1)c1ccccc1O	n	n	n	n	n	12µM
COc1ccc(-c2oc(=O)c3cc(OC)c(OC)cc3c2-c2ccc3c(c2)OCO3)cc1	x	n	n	x	x	x
Cc1ccc(-c2ccc(CCC(=O)O)o2)cc1	u	n	n	n	n	11µM
CC(C)=CC(=O)Nc1nnc(-c2ccccc2)s1	11µM	x	2.9µM	1.4µM	2.2µM	u
Cc1ccc(C2=Nc3ccccc3S[C@@H](c3cccc([N+](=O)[O-])c3)C2)cc1	n[9.22 µM]	x	x	x	x	x
CC(=O)c1ccc(OCC(O)CN2CCN(S(=O)(=O)c3c(C)c(C)cc(C)c3C)CC2)cc1 (stereo not given)	x	n	n	n	n	n
SMILES	SMN2 splice up	p53 reactivation	ELG1 genotox	Rab9 promoter act	NPC1 prom act	FLuc counter
COc1ccccc1NC(=O)NCCC1=CCCCC1	x	n	n	n	n	u
NC(=O)c1c(NC(=O)c2ccccc2F)sc2c1CCCC2	x	u	u	0.89µM	1.6µM	1.9µM
COc1ccc(CCC(=O)N2c3ccccc3CC2C)cc1 (stereo not given)	n	u	u	n	n	u
CCOc1cc(/C=N\NC(=O)c2ccc(NC(=O)C(C)(C)C)cc2)ccc1OC(=O)c1ccc(OC)cc1	n	n	n	n	n	n
COc1ccc(C(=O)/C=C/Nc2ccccn2)c(OC)c1	x	n	1.83µM	0.891µM	0.562µM	3.38µM
Brc1cccc(Nc2nc(-c3cccnc3)cs2)c1	x	n	u	n	u	9.53µM
O=c1cc(-c2ccccc2)[nH]n1-c1nc2ccccc2s1	n	u	n	n	n	17µM
COc1ccc(NC(=O)c2[nH]c(C)c(C(C)=O)c2C)cc1Cl	n	u	n	u	n	u
O=C(OCc1nc2ccccc2s1)C1CCN(S(=O)(=O)c2cccs2)CC1	n	u	11µM	n	n	13µM
Cc1cc2ncc(C(=O)Nc3ccsc3C(=O)O)c(C)n2n1	n	n	u	u	u	12µM
O=C(Nc1ccccc1)C1=C[C@@H](C2CC2)C[C@@H](OCCCCO)O1	x	n	u	n	n	17µM
Cc1ccc(-c2nc(C#N)c(NCCc3ccccn3)o2)cc1	u	u	u	u	3.55µM	u
Nc1c(-c2nc(-c3cccs3)no2)nnn1-c1ccc(Cl)cc1	x	x	x	x	x	n
O=C(O)c1cc(-c2cccnc2)nc2ccc(Br)cc12	n	n	n	n	n	u
Cc1cc(NC(=O)c2ccc(Cn3nc(C)c(Br)c3C)o2)no1	20µM	n	n	n	n	n
C#CCn1cc(C=C2C(=O)c3ccccc3C2=O)c2ccccc21	n	n	n	n	n	2.4µM
O=C(Oc1ccc(Br)cc1)c1cncc(Br)c1	n	n	n	n	n	4.78µM
CC(C)n1cc(/C=N/NC(=O)COc2cccc3cccnc23)c2ccccc21	x	n	n	n	n	2.69µM
CCCN1C/C(=C/c2ccc3c(c2)OCO3)C(=O)/C(=C/c2ccc3c(c2)OCO3)C1	n	n	n	n	n	n
Cc1cccc(-n2cc(CNCCc3nc(C)cc(C)n3)c(-c3cccc(F)c3)n2)c1	x	n	n	n	n	15µM
CCOC(=O)c1ccc(NC(=O)Cc2noc3ccc(C)cc23)cc1	x	x	x	x	x	8.5µM
COC(=O)c1cn[nH]c1NC(=S)Nc1ccccc1C	n	n	u	3.55µM	u	7.57µM
COc1ccc(CCNC(=O)c2ccc3nc(Cc4ccccc4)oc3c2)cc1OC	x	x	x	x	x	n
CC(=O)N[C@@H](CC(=O)O)C(=O)N[C@@H](CCC(=O)O)C(=O)O	n	x	x	x	x	x
S=c1[nH]c(-c2ccccc2)cn1/N=C/c1ccccc1Br	n	n	n	n	n	13.5µM
SMILES	SMN2 splice up	p53 reactivation	ELG1 genotox	Rab9 promoter act	NPC1 prom act	FLuc counter
CC(C)(C)c1ccc(/C=N/N2CCN(c3ccccn3)CC2)cc1	x	n	n	n	n	n
COc1ccc(-c2cc(-c3c(O)c(OC)c4occc4c3OC)[nH]n2)cc1	n	n	n	n	n	17µM
CC(C)(C)c1nnc(NC(=S)Nc2ccccc2)s1	13µM	n	u	3.2µM	3.5µM	9.5µM
c1ccc2oc(-c3ccc4nc[nH]c4c3)nc2c1	13µM	u	21µM	1.6µM	2.5µM	3.4µM
Cc1ccc(-n2c(C)cc(C(=O)COC(=O)c3c(C)noc3C)c2C)cc1	n	u	n	u	u	3.38µM
COC(=O)CC(=O)CSc1nc2c(cc1C#N)CCC2	1.26µM	u	n	n	n	13.5µM
COc1ccc([C@@H](C)NC(=O)c2ccc3oc(C(C)C)nc3c2)cc1	x	u	n[9.26 µM]	u	u	17µM
Cc1cccc2sc(NC(=O)C3CC3)nc12	x	n	n	n	n	n
Cc1ccc(OCC(=O)Nc2ccc(S(=O)(=O)Nc3cc(C)nc(C)n3)cc2)c(Br)c1	n	x	x	x	x	u
Cc1cc(C)c(NC(=O)C(C)n2nnc3sc(-c4ccccc4)cc3c2=O)c(C)c1 (stereo not given)	n	x	x	x	x	n
CCOc1ccc(CCNC(=O)CSc2nnnn2-c2ccccc2Cl)cc1OCC	n	x	x	x	x	n
CC1CC(C)CN(C(=S)Nc2ccc(SC(F)F)cc2)C1 (stereo not given)	n	u	n	n	n	u
